Laboratory results from PubChem BioAssay (NCATS).
Results filed as inconclusive are left out. The source made the active and inactive calls. Calls come from the whole dose curve; as a rule, active = well fitted inhibition curve with a large enough effect; inconclusive = small, poorly fitted or top-dose-only effect; inactive = no such curve, though single readings can be large or run the other way.

Target: Cytochrome P450 3A4 (Homo sapiens) (UniProt P08684)
Test: qHTS Assay for Inhibitors and Substrates of Cytochrome P450 3A4 (AID 884); note: nearly all actives have a fitted effect of over 50% in size
Conditions: recombinant CYP3A4, Luciferin-PPXE luminescence; series mostly up to 57.1 µM
Procedure, shortened: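 Luminescent readout of luciferin produced by CYP3A4 (20 nM) dealkylation of Luciferin-PPXE, 25 uM (its KM). NADPH-driven reaction ran 60 min at RT after 10 min compound preincubation; data scaled to 57 uM ketoconazole as 100% inhibition.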
Potency is the fitted concentration of half-maximal effect.

Sequence of Cytochrome P450 3A4 (Homo sapiens) (P08684 whole entry, looked up): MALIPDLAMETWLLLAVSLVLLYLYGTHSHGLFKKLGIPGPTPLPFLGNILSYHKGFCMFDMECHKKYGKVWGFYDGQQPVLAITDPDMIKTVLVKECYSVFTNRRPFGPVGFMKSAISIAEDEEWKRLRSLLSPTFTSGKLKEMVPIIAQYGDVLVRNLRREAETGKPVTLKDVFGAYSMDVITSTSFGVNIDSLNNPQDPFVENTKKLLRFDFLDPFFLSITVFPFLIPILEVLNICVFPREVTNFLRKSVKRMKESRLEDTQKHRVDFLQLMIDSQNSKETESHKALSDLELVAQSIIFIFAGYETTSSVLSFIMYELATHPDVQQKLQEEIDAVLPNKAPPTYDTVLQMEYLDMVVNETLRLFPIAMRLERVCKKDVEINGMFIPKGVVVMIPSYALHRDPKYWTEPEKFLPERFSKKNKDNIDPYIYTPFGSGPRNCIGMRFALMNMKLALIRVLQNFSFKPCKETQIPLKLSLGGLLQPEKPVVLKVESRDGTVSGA

Potency, active:
COCCNC(=O)C1(C)C=CC2(CCCCC2)N1C(=O)c1ccccc1 (stereo not given) 15.8 µM, CC(=O)N1CC=CC1(CC(C)C)C(=O)NCCc1c[nH]c2ccccc12 (stereo not given) 3.98 µM, CCC[C@@H]1C[C@@]1(CCC)[C@@H](NC(=O)Oc1ccccc1)c1ccc(C(=O)OC)cc1 15.8 µM, COC(=O)c1ccc(C(NC(=O)OCc2ccccc2)/C(=C/[C@@H](C)C(=O)NCCF)c2cccnc2)cc1 (stereo not given in full) 6.31 µM, CC(=O)N1CC=CC1(CC(C)C)C(=O)NCc1cc(F)cc(C(F)(F)F)c1 (stereo not given) 12.6 µM, COC(=O)[C@H](Cc1ccccc1)NC(=O)[C@@]1(C)C[C@@H]1[C@@H](NC(=O)OCc1ccccc1)c1ccccc1 2 µM, CC(=O)N1[C@H](Cc2ccccc2)C=C[C@]1(C)C(=O)NCc1cc(F)cc(C(F)(F)F)c1 6.31 µM, CC(=O)N1[C@H](Cc2ccccc2)C=C[C@]1(C)C(=O)NCCN1CCOCC1 15.8 µM, COC(=O)c1ccc(C(NC(=O)OCc2ccccc2)/C(=C/[C@@H](C)C(=O)NCc2cc(F)cc(F)c2)c2cccnc2)cc1 (stereo not given in full) 1.58 µM, COC(=O)c1ccc(C(NC(=O)OCc2ccccc2)/C(F)=C/[C@@H](C)C(=O)N[C@@H](CO)Cc2ccccc2)cc1 (stereo not given in full) 7.94 µM, O=C1C(Cl)=C(NC2CCc3ccccc32)C(=O)c2ncccc21 (stereo not given) 1.58 µM, CC(Cc1ccccc1)C(=O)NCCO (stereo not given) 15.8 µM, C[C@@H]1C=C[C@](Cc2ccccc2)(C(=O)NCCN2CCOCC2)N1C(=O)c1ccccc1 5.01 µM, CC(=O)N1[C@H](Cc2ccccc2)C=C[C@]1(C)C(=O)NCc1ccc(C)o1 7.94 µM, COC(=O)c1ccc(C(NC(=O)OCc2ccccc2)/C(C)=C/[C@@H](C)C(=O)NCc2cccnc2)cc1 (stereo not given in full) 0.794 µM
